The results in this text go back to PubChem BioAssay (NCI).

Compounds without any hit were thinned out: in the full panel of roughly 83,000, 20% have a hit.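 A percent growth of 40 corresponds to 60% growth inhibition; 0 means no net growth; -100 means all cells died. Active threshold: below 10.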 Unmarked numbers belong to inactive results. Active and inactive are the calls of the source.

Common to all, as to assay: NCI-60 one-dose screen, 48 h (100 = growth as untreated, 0 = no growth, -100 = all killed)
Details in all cases: 10 µM unless noted

For assay [1], the system named is HCT-15 colon.
Assay [2] concerns HT29 colon.
Assay [3] deals with SNB-75 CNS.
The subject of assay [4] is SNB-19 CNS.
Assay [5] concerns U251 CNS.
Assay [6] has as its system PC-3 prostate.
Assay [7] has as its system SK-MEL-5 melanoma.
For assay [8], the system named is UACC-62 melanoma.
Assay [9] relates to LOX IMVI melanoma.
Assay [10] relates to SK-MEL-28 melanoma.

`O=Cc1[nH]c(Sc2ccccc2)c2ccccc12`: the growth in [1] is 70.3%; in assay [2], 55.4%; in [3], 42.8%; in assay [4], 89.1%; in assay [5], 67.5%; in assay [6], 46.4%. Also, the growth in assay [7] is 74%; in [8], 62.3%; in assay [9] it was 80.5%; in [10], 92.9%.
For `CCCCn1c(=O)c(/C=C/C(=O)/C=C/c2ccc(O)c(OC)c2)cc2ccc(Cl)cc21`, the growth in assay [1] is 9.41% (active); in assay [2], -41.7% (active); in assay [3], 54.8%; in assay [4], 38.3%; in [5], 3.33% (active); in assay [6], 27.2%. Besides, the growth in [7] was 3.38% (active); in assay [8], 2.4% (active); in [9] it was -51.3% (active); in assay [10], 38.8%.
Regarding `C#CCOC(=O)[C@]1(C)CCC[C@]2(C)[C@H]3C[C@H]4C(C(C)C)=C[C@]3(CC[C@H]21)[C@@H]1C(=O)CCC(=O)[C@@H]14`, the growth in [1] is 92.6%; in assay [2], 71.1%; in [3], 90.3%; in assay [4], 86%; in assay [5] it was 87.6%; in [6], 49.7%. The growth in assay [7] is 85.5%; in assay [8] it was 63.1%; in assay [9] it was 78.8%; in [10], 95.3%.
On to `CC(C)CSc1nc(Nc2ccccc2)c(C#N)c(-c2ccc(F)cc2)n1`, for which the growth is 67.4% in [1]; 50.7% in [2]; -16.2% (active) in [3]; 5.61% (active) in [4]; -32.5% (active) in [5]; 47.7% in assay [6]. Further, the growth was 80.5% in assay [7], 70.9% in assay [8], 4.45% (active) in assay [9] and 84.5% in assay [10].
`Nc1ccc(C(=O)Nc2cccc(C(=O)Nc3ccc4c(O)c(N=Nc5ccc(N=Nc6ccc(S(=O)(=O)O)cc6)cc5)c(S(=O)(=O)O)cc4c3)c2)cc1`: the growth was 102% in [1]; 97.6% in [2]; 85.7% in [3]; 107% in assay [4]; 107% in [5]; 98.2% in assay [6]. The growth was 107% in assay [7], 98.6% in assay [8], 94.7% in [9] and 99.7% in [10].
In the case of `O=C1C(Cl)=C(NCCCN(CCCNC2=C(Cl)C(=O)c3ccccc3C2=O)C2=C(Cl)C(=O)c3ccccc3C2=O)C(=O)c2ccccc21`, the growth in [1] was 37.1%; in [2] it was 12.4%; in assay [3], 104%; in assay [4], 72.9%; in assay [5] it was 37.4%; in assay [6], 47%. The growth in assay [7] was -59.1% (active); in assay [8], 17.9%; in [9], 10.8%; in assay [10], 71.7%.
For the compound `COc1ccc2nc(-c3ccc(Cl)cc3)cc(-c3nnc(SC/C(=N/O)c4ccccc4)o3)c2c1`, the growth in assay [1] was 48.3%; in assay [2], 27%; in [3] it was 84.8%; in assay [4], 68.4%; in assay [5], 17.3%; in assay [6], 30%. Besides, the growth in assay [7] is 25.9%; in assay [8], 49.1%; in [9], 44.2%; in assay [10] it was 44.2%.
As to `CCOC(=O)c1ccc(Nc2ncnc3ccc(NC(=O)c4ccccc4)cc23)cc1`, the growth was 78.3% in assay [1]; 79.6% in [2]; 77.9% in assay [3]; 99.9% in [4]; 94.1% in assay [5]; 83.1% in [6]. Besides, the growth in [7] was 84.6%; in [8], 88.9%; in [9] it was 87.8%; in assay [10], 89.6%.
Consider `CCOC(=O)c1c(C)nc2c(c1N)/C(=C/c1cccs1)C(=O)N2Cc1ccccc1`, for which the growth in assay [1] was 19.5%; in assay [2], 57.3%; in assay [3] it was 72.6%; in [4], 68.1%; in assay [5], 49.8%; in [6], 51.8%. For the same compound, the growth in assay [7] was 83.8%; in [8], 67.6%; in assay [9], 36.4%; in assay [10] it was 90.2%.
Consider `CCCCc1nc(Cl)c(C2CC(c3ccc(Cl)cc3)=NN2c2cc(Cl)cc(Cl)c2)[nH]1` (stereo not given), for which the growth in assay [1] is 86.5%; in assay [2], 85.4%; in [3], 65.6%; in [4], 93%; in assay [5] it was 90.7%; in assay [6], 45.6%. Further, the growth in assay [7] is 69.1%; in [8], 78.2%; in [9], 67.2%; in assay [10], 99.8%.
In the case of `Nc1c(C(=O)Nc2ccccn2)sc2nc3c(cc12)CCCC3`, the growth in assay [1] was 27.4%; in assay [2] it was 21.7%; in assay [3] it was 38.1%; in assay [4], 45.7%; in [5], 33.2%; in assay [6], 64.9%. The growth in assay [7] is 26.3%; in assay [8], 41.2%; in [9] it was 41.5%; in [10], 64.8%.
Regarding `COc1ccc(Nc2nc(SCC(C)C)nc(-c3ccc(F)cc3)c2C#N)cc1`, the growth in assay [1] was 46%; in [2], 24.3%; in [3] it was 70.6%; in [4], 50.3%; in assay [5], 56.7%; in [6], 49.2%. In addition, the growth is 53.6% in assay [7], 40.6% in [8], 57.8% in [9] and 72.2% in assay [10].
